Results reported in PubChem BioAssay AID1159580 (chemical genetic matrix, 2015).
About 2,000 (36%) of roughly 5,500 compounds were called active. Another 18% or so got no clear call; they are omitted. Rule as the data show it: active = normalized growth mostly below about 0.91 (no sharp cut-off); inconclusive = no clear call, values can overlap the other calls; inactive = mostly above about 0.92. The list shows a part of the results.

Assay: chemical genetic growth profiling, strain panel (AID 1159580);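 also: tested at 20 µM; growth read once vehicle control cultures reached saturation at 30 °C; 1 = growth at the plate median or of vehicle wells; lower values mean less growth of the strain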
Settings: growth OD
[1] = S. cerevisiae deletion strains, locus YAR019C, strain CDC15, hits give low values
[2] = S. cerevisiae deletion strains, locus YBL105C, strain PKC1, hits give low values
[3] = S. cerevisiae deletion strains, locus YBR135W, strain CKS1, hits give low values
[4] = S. cerevisiae deletion strains, locus YBR136W, strain MEC1, hits give low values
[5] = S. cerevisiae deletion strains, locus YBR160W, strain CDC28, hits give low values
[6] = S. cerevisiae deletion strains, locus YDL017W, strain CDC7, hits give low values
[7] = S. cerevisiae deletion strains, locus YDL028C, strain MPS1, hits give low values
[8] = S. cerevisiae deletion strains, locus YDL101C, strain DUN1, hits give low values
[9] = S. cerevisiae deletion strains, locus YDL108W, strain KIN28, hits give low values
[10] = S. cerevisiae deletion strains, locus YDL132W, strain cdc53, hits give low values
[11] = S. cerevisiae deletion strains, locus YDL214C, strain PRR2, hits give low values
[12] = S. cerevisiae deletion strains, locus YDR052C, strain DBF4, hits give low values
[13] = S. cerevisiae deletion strains, locus YDR054C, strain cdc34, hits give low values
[14] = S. cerevisiae deletion strains, locus YDR226W, strain ADK1, hits give low values
[15] = S. cerevisiae deletion strains, locus YDR477W, strain SNF1, hits give low values
[16] = S. cerevisiae deletion strains, locus YER123W, strain YCK3, hits give low values
[17] = S. cerevisiae deletion strains, locus YER133W, strain GLC7, hits give low values
[18] = S. cerevisiae deletion strains, locus YFL009W, strain cdc4, hits give low values
[19] = S. cerevisiae deletion strains, locus YFL029C, strain CAK1, hits give low values
[20] = S. cerevisiae deletion strains, locus YFR003C, strain YPI1, hits give low values
[21] = S. cerevisiae deletion strains, locus YFR019W, strain FAB1, hits give low values
[22] = S. cerevisiae deletion strains, locus YFR028C, strain CDC14, hits give low values
[23] = S. cerevisiae deletion strains, locus YGR040W, strain KSS1, hits give low values
[24] = S. cerevisiae deletion strains, locus YGR052W, strain FMP48, hits give low values
[25] = S. cerevisiae deletion strains, locus YGR092W, strain DBF2, hits give low values
[26] = S. cerevisiae deletion strains, locus YHR030C, strain SLT2, hits give low values
[27] = S. cerevisiae deletion strains, locus YHR079C, strain IRE1, hits give low values
[28] = S. cerevisiae deletion strains, locus YHR082C, strain KSP1, hits give low values
[29] = S. cerevisiae deletion strains, locus YHR205W, strain SCH9, hits give low values
[30] = S. cerevisiae deletion strains, locus YIL147C, strain SLN1, hits give low values
[31] = S. cerevisiae deletion strains, locus YJL095W, strain BCK1, hits give low values
[32] = S. cerevisiae deletion strains, locus YJL128C, strain PBS2, hits give low values
[33] = S. cerevisiae deletion strains, locus YJL157C, strain FAR1, hits give low values
[34] = S. cerevisiae deletion strains, locus YJR016C, strain ILV3, hits give low values
[35] = S. cerevisiae deletion strains, locus YJR066W, strain TOR1 (second series), hits give low values
[36] = S. cerevisiae deletion strains, locus YJR066W, strain TOR1, hits give low values
[37] = S. cerevisiae deletion strains, locus YKL048C, strain ELM1, hits give low values
[38] = S. cerevisiae deletion strains, locus YKL067W, strain YNK1, hits give low values
[39] = S. cerevisiae deletion strains, locus YKL101W, strain HSL1, hits give low values
[40] = S. cerevisiae deletion strains, locus YKL193C, strain SDS22, hits give low values
[41] = S. cerevisiae deletion strains, locus YKL203C, strain TOR2, hits give low values
[42] = S. cerevisiae deletion strains, locus YLR113W, strain HOG1, hits give low values
[43] = S. cerevisiae deletion strains, locus YLR133W, strain CKI1, hits give low values
[44] = S. cerevisiae deletion strains, locus YLR403W, strain SFP1, hits give low values
[45] = S. cerevisiae deletion strains, locus YML070W, strain DAK1, hits give low values
[46] = S. cerevisiae deletion strains, locus YMR001C, strain CDC5, hits give low values
[47] = S. cerevisiae deletion strains, locus YMR205C, strain PFK2 (second series), hits give low values
[48] = S. cerevisiae deletion strains, locus YMR277W, strain FCP1, hits give low values
[49] = S. cerevisiae deletion strains, locus YNL006W, strain LST8, hits give low values
[50] = S. cerevisiae deletion strains, locus YNL020C, strain ARK1, hits give low values
[51] = S. cerevisiae deletion strains, locus YNL161W, strain CBK1, hits give low values
[52] = S. cerevisiae deletion strains, locus YNL183C, strain NPR1, hits give low values
[53] = S. cerevisiae deletion strains, locus YNL207W, strain RIO2, hits give low values
[54] = S. cerevisiae deletion strains, locus YNL222W, strain SSU72, hits give low values
[55] = S. cerevisiae deletion strains, locus YNL307C, strain MCK1 (second series), hits give low values
[56] = S. cerevisiae deletion strains, locus YOL078W, strain AVO1, hits give low values
[57] = S. cerevisiae deletion strains, locus YOL136C, strain PFK27, hits give low values
[58] = S. cerevisiae deletion strains, locus YOR061W, strain CKA2, hits give low values
[59] = S. cerevisiae deletion strains, locus YOR119C, strain RIO1, hits give low values
[60] = S. cerevisiae deletion strains, locus YOR231W, strain MKK1, hits give low values
[61] = S. cerevisiae deletion strains, locus YOR329C, strain SCD5, hits give low values
[62] = S. cerevisiae deletion strains, locus YPL031C, strain PHO85, hits give low values
[63] = S. cerevisiae deletion strains, locus YPL153C, strain RAD53, hits give low values
[64] = S. cerevisiae deletion strains, locus YPL204W, strain HRR25, hits give low values
[65] = S. cerevisiae deletion strains, locus YPL209C, strain IPL1, hits give low values
[66] = S. cerevisiae deletion strains, locus YPL256C, strain CLN2, hits give low values
[67] = S. cerevisiae deletion strains, locus YPR025C, strain CCL1, hits give low values
[68] = S. cerevisiae deletion strains, locus YPR106W, strain ISR1, hits give low values
[69] = S. cerevisiae deletion strains, locus YPR111W, strain DBF20, hits give low values
[70] = S. cerevisiae deletion strains, strain NNK1, hits give low values
[71] = S. cerevisiae deletion strains, strain TSCII, hits give low values
[72] = S. cerevisiae deletion strains, locus YMR307W, strain GAS1, hits give low values
[73] = S. cerevisiae deletion strains, locus YPL055C, strain LGE1, hits give low values
[74] = S. cerevisiae deletion strains, locus YPL241C, strain CIN2, hits give low values

Measured: normalized growth

Cc1ccc(S(=O)(=O)Nc2ccc(Oc3ccc(F)cc3)cc2)cc1
inactive: [1] 0.98 | [2] 0.977 | [3] 0.983 | [4] 0.985 | [5] 0.976 | [6] 0.985 | [7] 0.987 | [8] 0.982 | [9] 0.977 | [10] 0.974 | [11] 0.907 | [12] 0.979 | [13] 0.975 | [14] 0.983 | [15] 0.927 | [16] 0.866 | [17] 0.93 | [18] 0.983 | [19] 0.977 | [20] 0.979 | [21] 0.95 | [22] 0.972 | [23] 0.915 | [24] 0.91 | [25] 0.839 | [27] 0.876 | [28] 0.895 | [29] 0.926 | [30] 0.992 | [31] 0.9 | [32] 0.946 | [33] 0.908 | [34] 0.981 | [35] 0.892 | [36] 0.968 | [37] 0.934 | [38] 0.905 | [39] 0.887 | [40] 0.978 | [41] 0.979 | [43] 0.916 | [44] 0.914 | [45] 0.868 | [46] 0.986 | [47] 0.918 | [48] 0.985 | [49] 0.996 | [50] 0.898 | [51] 0.978 | [52] 0.836 | [53] 0.985 | [54] 0.969 | [55] 0.873 | [56] 0.978 | [57] 0.88 | [58] 0.898 | [59] 0.981 | [60] 0.849 | [61] 0.983 | [62] 0.913 | [63] 0.862 | [64] 0.896 | [65] 0.979 | [67] 0.984 | [68] 0.965 | [69] 0.953 | [70] 0.969 | [71] 0.98
active: [26] 0.767 | [42] 0.739 | [66] 0.815

O=S(=O)(Nc1ccc(Oc2ccc(OC(F)(F)F)cc2)cc1)c1cccc(Cl)c1
inactive: [1] 0.982 | [2] 0.973 | [3] 0.978 | [4] 0.982 | [5] 0.981 | [6] 0.982 | [7] 0.982 | [8] 0.991 | [9] 0.976 | [10] 0.988 | [11] 0.932 | [12] 0.98 | [13] 0.988 | [14] 0.984 | [15] 0.964 | [16] 0.933 | [17] 0.933 | [18] 0.979 | [19] 0.985 | [20] 0.977 | [21] 0.891 | [22] 0.985 | [23] 0.949 | [24] 0.958 | [25] 0.937 | [27] 0.837 | [28] 0.978 | [29] 0.955 | [30] 0.982 | [31] 0.948 | [32] 0.936 | [33] 0.946 | [34] 0.991 | [35] 0.92 | [36] 0.975 | [37] 0.945 | [38] 0.934 | [39] 0.916 | [40] 0.984 | [41] 0.995 | [43] 0.941 | [44] 0.954 | [45] 0.923 | [46] 0.984 | [47] 0.954 | [48] 0.983 | [49] 0.98 | [50] 0.919 | [51] 0.977 | [52] 0.991 | [53] 0.989 | [54] 0.979 | [55] 0.897 | [56] 0.991 | [57] 0.92 | [58] 0.917 | [59] 1.03 | [60] 0.887 | [61] 0.974 | [62] 0.95 | [63] 0.982 | [64] 0.941 | [65] 0.977 | [67] 0.977 | [68] 0.988 | [69] 0.969 | [70] 0.989 | [71] 0.983
active: [26] 0.562 | [42] 0.695 | [66] 0.75

Cn1nccc1NS(=O)(=O)c1cccc(Cl)c1
inactive: S. cerevisiae deletion strains, locus YAL013W, strain DEP1, hits give low values 1.01 | S. cerevisiae deletion strains, locus YBR229C, strain ROT2, hits give low values 1.01 | S. cerevisiae deletion strains, locus YCL061C, strain MRC1, hits give low values 1.02 | [8] 1 | S. cerevisiae deletion strains, locus YDL134C, strain PPH21, hits give low values 0.969 | S. cerevisiae deletion strains, locus YDR150W, strain NUM1, hits give low values 1.04 | S. cerevisiae deletion strains, locus YEL061C, strain CIN8, hits give low values 1.01 | S. cerevisiae deletion strains, locus YGR078C, strain PAC10, hits give low values 1.02 | [26] 1.07 | S. cerevisiae deletion strains, locus YHR087W, strain rtc3, hits give low values 1.01 | S. cerevisiae deletion strains, locus YJR043C, strain POL32, hits give low values 1.03 | S. cerevisiae deletion strains, locus YJR075W, strain HOC1, hits give low values 1.02 | S. cerevisiae deletion strains, locus YLR039C, strain RIC1, hits give low values 0.98 | S. cerevisiae deletion strains, locus YLR058C, strain SHM2 (second series), hits give low values 1.04 | S. cerevisiae deletion strains, locus YLR085C, strain ARP6, hits give low values 0.984 | S. cerevisiae deletion strains, locus YLR262C, strain YPT6, hits give low values 1.07 | S. cerevisiae deletion strains, locus YML094W, strain GIM5, hits give low values 0.972 | S. cerevisiae deletion strains, locus YMR219W, strain ESC1, hits give low values 0.998 | S. cerevisiae deletion strains, locus YMR263W, strain SAP30, hits give low values 1.03 | [72] 0.957 | S. cerevisiae deletion strains, locus YNL153C, strain GIM3, hits give low values 1.01 | S. cerevisiae deletion strains, locus YNL298W, strain CLA4 (second series), hits give low values 1.03 | S. cerevisiae deletion strains, locus YNL322C, strain KRE1, hits give low values 1 | S. cerevisiae deletion strains, locus YNR030W, strain Alg12, hits give low values 0.995 | [73] 1 | [74] 0.975 | S. cerevisiae deletion strains, locus YPR135W, strain CTF4, hits give low values 1.08 | S. cerevisiae strains, strain wild type, hits give low values 1.01

CCn1c(=O)c2[nH]c(-c3ccccc3)nc2n(CC)c1=O
inactive: S. cerevisiae deletion strains, locus YAL040C, strain CLN3, hits give low values 1 | S. cerevisiae deletion strains, locus YCL061C, strain MRC1 (second series), hits give low values 0.997 | S. cerevisiae deletion strains, locus YDR363W, strain ESC2, hits give low values 1.01 | S. cerevisiae deletion strains, locus YER002W, strain NOP16, hits give low values 1.04 | [72] 0.992 | S. cerevisiae deletion strains, locus YNL175C, strain NOP13, hits give low values 1.01 | S. cerevisiae deletion strains, locus YNL197C, strain WHI3, hits give low values 1.01 | S. cerevisiae deletion strains, locus YNL224C, strain SQS1, hits give low values 1 | S. cerevisiae deletion strains, locus YOR083W, strain WHI5 (second series), hits give low values 1.01 | [73] 1 | [74] 1.01
